The values that follow come from PubChem BioAssay AID2654 (Johns Hopkins Ion Channel Center, 2010).

Potency and affinity values are given separately. Calls of active or inactive are those of the source.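 Rule for the calls: active = increase of the KCNQ2 potassium channel current at -35 mV by at least one tested dose; inactive = no tested dose increases that current.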

This assay deals with Potassium voltage-gated channel subfamily KQT member 2 (Rattus norvegicus) (UniProt O88943). Nature of the assay: potentiation of rat KCNQ2 current – cell-based, retigabine-insensitive compounds, dose response (AID 2654). As to conditions: KCNQ2-CHO cells, automated patch clamp current potentiation; at 30 µM (top of the series).
Chain of Potassium voltage-gated channel subfamily KQT member 2 (Rattus norvegicus) (O88943 whole entry, looked up): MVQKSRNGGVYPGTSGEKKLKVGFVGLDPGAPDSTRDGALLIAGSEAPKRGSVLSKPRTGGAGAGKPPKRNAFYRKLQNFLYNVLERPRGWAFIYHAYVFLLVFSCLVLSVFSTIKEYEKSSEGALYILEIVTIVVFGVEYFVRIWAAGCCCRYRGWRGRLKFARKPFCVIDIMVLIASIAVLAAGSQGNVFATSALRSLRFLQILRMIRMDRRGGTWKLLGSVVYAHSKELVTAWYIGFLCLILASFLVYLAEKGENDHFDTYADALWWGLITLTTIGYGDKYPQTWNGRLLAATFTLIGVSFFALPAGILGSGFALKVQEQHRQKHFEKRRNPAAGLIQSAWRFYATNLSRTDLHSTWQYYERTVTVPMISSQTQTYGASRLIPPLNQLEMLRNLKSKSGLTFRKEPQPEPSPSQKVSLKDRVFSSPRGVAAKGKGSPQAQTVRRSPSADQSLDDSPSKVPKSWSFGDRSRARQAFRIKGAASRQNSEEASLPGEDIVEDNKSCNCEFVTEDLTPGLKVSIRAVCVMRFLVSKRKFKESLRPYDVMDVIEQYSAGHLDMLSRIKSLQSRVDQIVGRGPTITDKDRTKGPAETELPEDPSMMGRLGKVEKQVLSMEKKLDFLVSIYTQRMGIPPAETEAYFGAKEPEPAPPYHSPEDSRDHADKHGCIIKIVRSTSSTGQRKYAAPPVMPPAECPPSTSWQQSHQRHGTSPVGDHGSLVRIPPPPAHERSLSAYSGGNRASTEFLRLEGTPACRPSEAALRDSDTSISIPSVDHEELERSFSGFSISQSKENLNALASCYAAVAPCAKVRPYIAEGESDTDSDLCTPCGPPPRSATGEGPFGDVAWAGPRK
Consider `Cc1ccc(C)c(NC(=O)Nc2cccnc2)c1`, for which the outcome was inactive.
Still for that read-out and setting: then `S=C(NCc1ccco1)Nc1cccnc1`, with “inactive”.
The same measure, in the same setting: as for `Fc1ccc(NC(=S)Nc2cccnc2)cc1`, the entry is “inactive”; as for `COc1cccc(NC(=S)Nc2cccnc2)c1`, “inactive”.
Turning to `S=C(Nc1cccnc1)NC1CCCC1`, the outcome was inactive.
Same read-out and setting: then `Cc1nc(F)ccc1NC(=O)NCc1ccc(Cl)cc1Cl`, with “inactive”.
`Cc1ccc(Cl)cc1NC(=O)Nc1cccnc1`: the result was inactive.
Still for that read-out and setting: as for `CC(CCc1ccccc1)NC(=S)Nc1cccnc1` (configuration not stated), the entry is “inactive”.
On the same count and under the same terms, as for `Cc1cc(Cl)ccc1NC(=S)Nc1cccnc1`, the entry is “inactive”; as for `O=C(Nc1cccnc1)Nc1ccc(Cl)c(Cl)c1`, “inactive”.
For `S=C(Nc1cccnc1)NC1CCCc2ccccc21` (configuration not stated), the result was inactive.
On the same count and under the same terms, as for `COc1cccc(NC(=O)Nc2cccnc2)c1`, the entry is “inactive”.
On the same count and under the same terms, then `Cc1cncc(NC(=O)NCc2ccc(Cl)cc2Cl)c1`, with “inactive”; and `Cc1cc(NC(=O)Nc2cccc(F)c2)cnc1Cl`, with “inactive”.
Still for that read-out and setting: then `S=C(NCC1CCCCC1)Nc1cccnc1`, with “inactive”; and `S=C(Nc1ccc(Cl)cc1)Nc1cccnc1`, with “inactive”; and `O=C(NCc1ccc(Cl)cc1Cl)Nc1ccc(Br)nc1`, with “inactive”.
Take `S=C(NCc1ccc(Cl)cc1Cl)Nc1cccnc1`: the outcome was inactive.
In the case of `O=C(NCC(F)(F)F)Nc1cccnc1`, the outcome was inactive.
Same read-out and setting: as for `Fc1ccc(NC(=S)Nc2cccnc2)c(F)c1F`, the entry is “inactive”; as for `Fc1ccc(NC(=S)Nc2cccnc2)c(F)c1`, “inactive”.
The same measure, in the same setting: then `O=C(Nc1cccnc1)Nc1ccc(Cl)cc1Cl`, with “inactive”; and `COc1cc(NC(=S)Nc2cccnc2)cc(OC)c1`, with “inactive”.
On the same count and under the same terms, as for `Cc1ccc(Cl)cc1NC(=S)Nc1cccnc1`, the entry is “inactive”.
In the case of `O=C(Nc1cccnc1)Nc1ccc2c(c1)CCC2`, the potentiation was 103.
Still for that read-out and setting: as for `Cc1c(Cl)cccc1NC(=O)Nc1cccnc1`, the figure is 102.
As for `Cc1ccc(NC(=O)Nc2cccnc2)c(C)c1`, the outcome was inactive.
